Records with an inconclusive call do not appear. Calls of active or inactive are those of the source. Unless noted, the call rests on the fitted dose curve; in most records, active means well fitted curve in the direction sought with a large enough effect; inconclusive means small, poorly fitted or top-dose-only effect, or another doubt; inactive means no such curve, though single readings can be large; an effect the other way counts as inactive or inconclusive.
Experiments:
[1] = MultiTox-Fluor Cytotoxicity Assay - LYMP1-001 - Live Cells (AID 947); details: LYMP1-001 lymphoblastoid cells, live-cell protease fluorescence viability; series mostly up to 92.2 µM
[2] = Cell Viability - LYMP1-002 - Assay at 16 hr (AID 948); details: LYMP1-002 lymphoblastoid cell viability; series mostly up to 92.2 µM
Procedure, shortened: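 Human lymphoblastoid cells (LYMP1-002), 2500/well, were preincubated 5 hr at 37 C, then exposed to compounds for 16 hr at 37 C in complete medium. Cellular ATP was read by CellTiter-Glo luminescence after 30 min at room temperature; AC50 from Hill fits.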

[3] = MultiTox-Fluor Cytotoxicity Assay - LYMP1-002 - Live Cells (AID 955); details: LYMP1-002 lymphoblastoid live-cell protease fluorescence viability; series mostly up to 46.1 µM
Procedure, shortened: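 Read-out is live-cell protease activity (cell-permeant GF-AFC substrate, fluorescence Ex/Em=405/510), where a decrease indicates acute toxicity. Human lymphoblastoid cells were treated 16 hours at 37 C in a concentration series, and AC50 values came from standard Hill modelling.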

[4] = MultiTox-Fluor Cytotoxicity Assay - LYMP1-003 - Dead Cells (AID 961); details: LYMP1-003 lymphoblastoid cells, dead-cell protease fluorescence; series mostly up to 92.2 µM; further: nearly all actives have a fitted effect of over 70% in size
Procedure, shortened: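 Dead-cell protease release, detected as bis-AAF-R110 fluorescence at 485/520 nm, was measured in LYMP1-003 cells after 16 h compound treatment at 37 C. AC50 values came from Hill-modeled qHTS curves normalized to DMSO (0%) and 15 uM tetraoctylammonium bromide (100%).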

[5] = MultiTox-Fluor Cytotoxicity Assay - LYMP1-003 - Live Cells (AID 962); details: LYMP1-003 lymphoblastoid cells, MultiTox-Fluor live-cell protease fluorescence; series mostly up to 92.2 µM;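 further: cytotoxic hits lower the live-cell protease signal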
Procedure, shortened: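 qHTS, 1536-well; 2500 cells/well LYMP1-003; 5 hr 37 C settle; cpd 16 hr 37 C; MultiTox-Fluor reagent 60 min RT; live-cell protease fluor. 405/510; Hill-fit AC50; tetraoctylammonium bromide pos. ctrl.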

[6] = Cell Viability - LYMP1-003 - Assay at 24 hr (AID 963); details: LYMP1-003 lymphoblastoid cell viability; series mostly up to 92.2 µM
Procedure, shortened: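 Cells seeded at 2500/well, 5 hr at 37 C; compounds added; 24 hr at 37 C; CellTiter-Glo added, 30 min room temperature; luminescence read. Decrease in ATP taken as cytotoxicity, AC50 from Hill modelling.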

[7] = Cell Viability - LYMP1-003 - Assay at 40 hr (AID 964); details: LYMP1-003 lymphoblastoid viability; series mostly up to 92.2 µM; further: nearly all actives have a fitted effect of over 60% in size
Procedure, shortened: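 Cells were seeded at 2500 per well and incubated 5 hr at 37 C. Compounds were added across a concentration series and left 40 hr at 37 C. CellTiter-Glo was added for 30 min at room temperature before luminescence reading.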

[8] = Cell Viability - LYMP2-003 (AID 965); details: LYMP2-003 lymphoblastoid cell viability; series mostly up to 92.2 µM;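 further: cells exposed to compounds for 24 h before reading; nearly all actives have a fitted effect of over 50% in size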
Procedure, shortened: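 Human lymphoblastoid cells (2500/well) were pre-incubated 5 hr at 37 C, then exposed to compounds over a concentration range for 24 hr at 37 C. Intracellular ATP was read by CellTiter-Glo luminescence; AC50 came from Hill-equation fits.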

[9] = Cell Viability - LYMP2-004 (AID 966); details: LYMP2-004 lymphoblastoid cell viability, qHTS; series mostly up to 92.2 µM; further: nearly all actives have a fitted effect of over 65% in size
Procedure, shortened: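 Cells seeded 2500/well, rested 5 hr at 37 C, dosed across a concentration series, incubated 24 hr at 37 C, then CellTiter-Glo added for 30 min at room temperature and luminescence read. Hill fitting gave AC50.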

[10] = Cell Viability - LYMP2-009 (AID 968); details: LYMP2-009 lymphoblastoid cell viability; series mostly up to 92.2 µM; further: nearly all actives have a fitted effect of over 55% in size
[11] = Cell Viability - LYMP2-011 (AID 969); details: LYMP2-011 lymphoblastoid cells viability; series mostly up to 92.2 µM; further: nearly all actives have a fitted effect of over 60% in size
Procedure, shortened: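 2500 cells/well, 5 hr 37 C; compound added, 24 hr 37 C; CellTiter-Glo 30 min RT; luminescence. qHTS concentration-response, Hill-equation AC50. Tetraoctylammonium bromide positive control.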

[12] = Cell Viability - LYMP2-013 (AID 970); details: LYMP2-013 lymphoblastoid cells viability; series mostly up to 92.2 µM; further: nearly all actives have a fitted effect of over 55% in size
Procedure, shortened: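 qHTS; 2500 lymphoblastoid cells/well; 5 hr 37 C settle; cpd 24 hr 37 C; CellTiter-Glo, 30 min RT; luminescence. AC50 = Hill fit.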

[13] = Cell Viability - LYMP2-015 (AID 971); details: LYMP2-015 lymphoblastoid cell viability; series mostly up to 92.2 µM; further: nearly all actives have a fitted effect of over 55% in size
Procedure, shortened: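 Luminescent ATP read-out (CellTiter-Glo) served as the viability measure after lymphoblastoid cells were exposed to compounds for 24 hours at 37 C. Concentration-response data were fitted with the Hill equation to give AC50.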

[14] = Cell Viability - LYMP2-017 (AID 972); details: LYMP2-017 lymphoblastoid cell viability; series mostly up to 92.2 µM; further: nearly all actives have a fitted effect of over 55% in size
Procedure, shortened: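 2500 cells/well, 5 h 37 C; cpd 24 h 37 C in complete medium; CellTiter-Glo, 30 min RT; luminescence (ATP). AC50 via Hill fit, qHTS.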

[15] = Cell Viability - LYMP2-019 (AID 973); details: LYMP2-019 lymphoblastoid cell line viability; series mostly up to 92.2 µM; further: nearly all actives have a fitted effect of over 55% in size
Procedure, shortened: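 Luminescent ATP read-out (CellTiter-Glo, 30 min room temperature) served as the viability measure after 24 hr treatment of lymphoblastoid cells at 37 C. Concentration-response data were fitted to the Hill equation for AC50.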

[16] = Cell Viability - LYMP2-021 (AID 974); details: LYMP2-021 lymphoblastoid cells viability; series mostly up to 92.2 µM
Procedure, shortened: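 Plate 2500 lymphoblastoid cells per well and incubate 5 hr at 37 C. Add compounds over a concentration range and incubate 24 hr at 37 C. Add CellTiter-Glo, wait 30 min at room temperature, read luminescence.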

[17] = Cell Viability - LYMP2-023 (AID 975); details: LYMP2-023 lymphoblastoid cell viability; series mostly up to 92.2 µM
Procedure, shortened: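 2500 cells/well, 5 hr 37 C; cpd 24 hr 37 C; CellTiter-Glo, 30 min RT; luminescence. qHTS conc-response, Hill fit -> AC50. Pos ctrl tetraoctylammonium bromide.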

[18] = MultiTox-Fluor Cytotoxicity Assay - LYMP1-002 - Dead Cells (AID 960); details: LYMP1-002 lymphoblastoid cells, dead-cell protease fluorescence; series mostly up to 46.1 µM; further: nearly all actives have a fitted effect of over 60% in size
Procedure, shortened: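 LYMP1-002 cells 2500/well; 5 hr 37 C pre-incubation; compound 16 hr 37 C; MultiTox-Fluor reagent 60 min RT; dead-cell fluor Ex/Em 485/520. Norm. to DMSO (0%) vs 15 uM tetraoctylammonium bromide (100%); Hill AC50.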

[19] = target: Pyruvate kinase PKM (Homo sapiens) (UniProt P14618); assay: qHTS Assay for Activators of Human Muscle Pyruvate Kinase (AID 954; active means well fitted curve in the direction sought with a large enough effect, not every such curve was filed as active); details: purified human muscle pyruvate kinase, luciferase-coupled luminescence, 1 h; series mostly up to 57.5 µM
Sequence of Pyruvate kinase PKM (Homo sapiens) (P14618 whole entry, looked up): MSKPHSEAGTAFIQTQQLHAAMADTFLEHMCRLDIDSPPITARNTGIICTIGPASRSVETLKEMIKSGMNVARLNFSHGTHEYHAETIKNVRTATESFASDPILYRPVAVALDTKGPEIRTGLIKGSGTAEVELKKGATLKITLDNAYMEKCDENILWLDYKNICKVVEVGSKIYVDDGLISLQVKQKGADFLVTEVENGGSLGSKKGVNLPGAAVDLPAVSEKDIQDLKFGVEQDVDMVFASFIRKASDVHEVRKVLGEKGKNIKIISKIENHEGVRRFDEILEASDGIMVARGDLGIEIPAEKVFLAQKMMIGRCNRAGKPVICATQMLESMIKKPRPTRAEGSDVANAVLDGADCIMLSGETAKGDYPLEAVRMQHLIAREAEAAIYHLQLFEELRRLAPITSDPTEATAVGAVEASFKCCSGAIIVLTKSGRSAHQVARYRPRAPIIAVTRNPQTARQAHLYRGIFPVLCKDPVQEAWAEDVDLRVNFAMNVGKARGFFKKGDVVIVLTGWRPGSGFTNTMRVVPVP
Procedure, shortened: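 Human PKM2 activity is measured as ATP generation, detected by luciferase-coupled luminescence. The enzyme (0.1 nM) acts on 0.5 mM PEP and 0.1 mM ADP for 1 h at ambient temperature; data are normalized to uninhibited and full-inhibition wells.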

Measured: Potency

COc1ccc(C(c2ccc(OC)cc2)C(Cl)(Cl)Cl)cc1
inactive: [1] | [2] | [3] | [4] | [5] | [6] | [7] | [8] | [9] | [10] | [11] | [12] | [13] | [14] | [15] | [16] | [17]

Nc1ccc(Cl)cc1N
inactive: [1] | [2] | [3] | [18] | [4] | [5] | [6] | [7] | [8] | [10] | [11] | [12] | [14] | [15] | [16] | [17]

CNCCc1ccc(O)c(O)c1
inactive: [19]

CCCCc1ccc(C(=O)O)nc1
inactive: [19]

Nc1ccc(Cl)cc1
inactive: [1] | [2] | [3] | [18] | [4] | [5] | [6] | [7] | [8] | [9] | [10] | [11] | [12] | [13] | [14] | [15] | [16] | [17]

Nc1ccc([N+](=O)[O-])cc1
inactive: [1] | [2] | [3] | [18] | [4] | [5] | [6] | [7] | [8] | [9] | [10] | [11] | [12] | [13] | [14] | [15] | [16] | [17]

CCOP(=O)(NC(C)C)Oc1ccc(SC)c(C)c1 (stereo not given)
inactive: [2] | [3] | [18] | [4] | [5] | [6] | [7] | [8] | [9] | [10] | [11] | [12] | [13] | [14] | [15] | [16] | [17]

CN(C)[C@@H]1C(=O)C(C(N)=O)=C(O)[C@@]2(O)C(=O)C3=C(O)c4c(O)cccc4[C@@](C)(O)[C@H]3[C@H](O)[C@@H]12
inactive: [1] | [2] | [3] | [18] | [4] | [5] | [6] | [7] | [8] | [9] | [10] | [11] | [12] | [13] | [14] | [15] | [16] | [17]

C1CCC(NC2CCCCC2)CC1
inactive: [1] | [2] | [3] | [18] | [4] | [5] | [6] | [7] | [8] | [9] | [10] | [11] | [12] | [13] | [14] | [15] | [16] | [17]

CC(C)(O)C(=O)Nc1ccc([N+](=O)[O-])c(C(F)(F)F)c1
inactive: [1] | [2] | [3] | [4] | [5] | [6] | [7] | [8] | [9] | [10] | [11] | [12] | [13] | [14] | [15] | [16] | [17]

Cc1cc(O)ccc1Cl
inactive: [1] | [2] | [3] | [18] | [4] | [5] | [6] | [7] | [8] | [9] | [10] | [11] | [12] | [13] | [14] | [15] | [16] | [17]

CCOCCOC(C)=O
inactive: [1] | [2] | [3] | [4] | [5] | [6] | [7] | [8] | [9] | [10] | [11] | [12] | [13] | [14] | [15] | [16] | [17]

CN(C)NC(=O)CCC(=O)O
inactive: [1] | [2] | [3] | [18] | [4] | [5] | [6] | [7] | [8] | [9] | [10] | [11] | [12] | [13] | [14] | [15] | [16] | [17]

C=CC(=O)NCNC(=O)C=C
inactive: [1] | [2] | [3] | [18] | [4] | [5] | [6] | [7] | [8] | [9] | [10] | [11] | [12] | [13] | [14] | [15] | [16] | [17]

O=C(O)C(Cl)Cl
inactive: [1] | [2] | [3] | [18] | [4] | [5] | [6] | [7] | [8] | [9] | [10] | [11] | [12] | [13] | [14] | [15] | [16] | [17]

Source: PubChem BioAssay (NCATS)
